Source: PubChem BioAssay (NCI)
The panel holds about 83,000 compounds, 20% with a hit somewhere; the sample as a whole holds those more often.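 The test compound was applied at a single concentration to cells in 96-well plates for 48 hours, and percent growth was recorded.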 Values without a mark were called inactive. Active and inactive are the calls of the source. How the source made its calls: active means growth percent below 10; inactive means the rest.

What was measured:
Experiment in all cases: NCI-60 one-dose screen, 48 h (100 = growth as untreated, 0 = no growth, -100 = all killed)
Conditions in all cases: 10 µM unless noted
SR leukemia = test system: SR leukemia
RPMI-8226 leukemia = test system: RPMI-8226 leukemia
OVCAR-8 ovarian = test system: OVCAR-8 ovarian
OVCAR-5 ovarian = test system: OVCAR-5 ovarian
OVCAR-4 ovarian = test system: OVCAR-4 ovarian
SK-OV-3 ovarian = test system: SK-OV-3 ovarian
IGROV1 ovarian = test system: IGROV1 ovarian
OVCAR-3 ovarian = test system: OVCAR-3 ovarian
HS 578T breast = test system: HS 578T breast
NCI/ADR-RES ovarian = test system: NCI/ADR-RES ovarian

Row | Structure (SMILES) | growth (SR leukemia) | growth (RPMI-8226 leukemia) | growth (OVCAR-8 ovarian) | growth (OVCAR-5 ovarian) | growth (OVCAR-4 ovarian) | growth (SK-OV-3 ovarian) | growth (IGROV1 ovarian) | growth (OVCAR-3 ovarian) | growth (HS 578T breast) | growth (NCI/ADR-RES ovarian)
1 | Nc1cc2ccccc2c(=O)n1NC(=O)c1ccccc1 | 84.3% | 94.2% | 104% | 107% | 98.6% | 93.5% | 90.2% | 70.6% | 91.4% | 102%
2 | O=C(NC(=S)N1CCN(c2ncnc3c2cnn3-c2ccccc2)CC1)c1ccc(F)cc1 | 8.59% (active) | 76.3% | 67.8% | 92.8% | 45.8% | 69.1% | 79.4% | 113% | 70.5% | 71.8%
3 | Cc1ccc2c(c1)/C(=C/C(=O)c1cc3ccccc3oc1=O)C(=O)N2 | 6.51% (active) | 36.7% | 54.9% | 77.4% | 53.9% | 100% | 102% | -0.742% (active) | 78% | 65.9%
4 | Cc1ccc(S(=O)(=O)Nc2ccc(-c3ccc4c(c3)NC(=O)/C4=C\c3ccc[nH]3)cc2)cc1 | -3.97% (active) | 63.6% | 86.7% | 90.8% | 83.3% | 108% | 93.5% | 125% | 92.2% | 89%
5 | COc1cc(/C=N/NC(=O)c2ccc(OCc3nc4ccc(Cl)cc4[nH]3)cc2)cc(OC)c1OC | 33% | 2.76% (active) | 34.5% | 76.3% | 67.1% | 97.7% | 43.1% | 55.7% | 58.3% | 80.6%
6 | O=C(COc1ccc(/C=C2/C(=O)Nc3ccc(Cl)cc32)cc1)Nc1ccc(Br)cc1 | -35.7% (active) | 14% | -44.4% (active) | 3.15% (active) | -54% (active) | -57.8% (active) | -22.2% (active) | -64.8% (active) | -14.2% (active) | -34% (active)
7 | Cc1nc2sccn2c1-c1nnc(SCc2ccccc2)o1 | 87.5% | 79.1% | 96.5% | 90.2% | 79.8% | 97.9% | 92% | 117% | 107% | 78.1%
8 | COc1ccc2[nH]cc(-c3cc4nc(-c5cn(C)c6ncccc56)cc(N)n4n3)c2c1 | -9.65% (active) | -33.4% (active) | -40.6% (active) | -17.6% (active) | -26.4% (active) | 103% | -62.5% (active) | -57.6% (active) | -10.3% (active) | -15.6% (active)
9 | COc1cc2cc(C(=O)N3C[C@@H](CCl)c4c3cc(OC(=O)N(CCC(=O)N3CCN(C)CC3)[C@H]3CCSSC3)c3ccccc43)[nH]c2c(OC)c1OC | -22.9% (active) | -5.04% (active) | -49.8% (active) | -4.73% (active) | -11.9% (active) | 10.8% | -16.7% (active) | -55.8% (active) | -14.1% (active) | -55.3% (active)
10 | COc1ccc2[nH]cc(-c3cc(N)n4nc(-c5c[nH]c6ccccc56)cc4n3)c2c1 | 11.1% | -11.5% (active) | -43.9% (active) | 7.37% (active) | 30.9% | 3.49% (active) | 16% | 14.6% | 37.2% | 27.7%
11 | O=C(c1ccc(Cl)cc1)C1[C@H](c2ccccc2Cl)[C@@H](c2ccccc2)NC12C(=O)Nc1ccc(Br)cc12 (stereo not given in full) | -54.4% (active) | 2.44% (active) | -76.9% (active) | -91.5% (active) | -33.3% (active) | -7.68% (active) | -59.8% (active) | -48.3% (active) | -36% (active) | -87% (active)
12 | O=C(CSc1nnc(-c2ccc(-c3nc4ccc(Cl)cc4[nH]3)cc2)o1)Nc1ccc(Br)cc1 | 17.1% | 8.9% (active) | -31.8% (active) | 47.5% | 16% | 73% | 53.4% | 9.66% (active) | -0.329% (active) | 15%
13 | COc1ccc(N=Nc2c(N)nn3c(-c4ccc([N+](=O)[O-])cc4)ccnc23)cc1 | 98.2% | 94% | 107% | 113% | 92.8% | 106% | 104% | 113% | 89% | 97.8%
